The campaign covered roughly 31,000 sequences. About 1,400 (4.5%) were called active.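 Rule for the calls: active = median seed-adjusted z-score above 1 or below -1; inactive = the rest.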 Many of the other results were omitted from the sample, so actives are more common in it than they were.

This assay is described as follows: Novel Modifiers of Survival Motor Neuron (SMN) Protein: Gene Identification via Genome-wide siRNA Screen.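 Note: luminescence tracks full-length SMN protein made from the SMN2 reporter.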 Conditions: HEK293T SMN2-luciferase reporter, siRNA knockdown, 72 h; actives lie on both sides. From the text: Spinal muscular atrophy (SMA) is the most common neuromuscular autosomal recessive disorder and one of the leading genetic causes of infant death. SMA results from mutations inducing loss of function or deletion in the survival of motor neuron-1 gene (SMN1), leading to deficiency of the survival motor neuron (SMN) protein. Although a second nearly identical gene, SMN2, is retained in humans, its expression primarily produces an aberrantly spliced isoform that is largely unstable and quickly degraded. We performed a genome-wide RNAi screen using a cell-based reporter assay to identify genes and pathways that modulate SMN protein stability. The screen identified over 200 genes that led to the greatest increase or decrease in luciferase expression.
Using HEK293T cells stably expressing a luciferase reporter that combines the promoter and splicing based cassettes in tandem with the major portion of the native SMN2 cDNA with luciferase, we performed a genome-wide RNAi screen to identify modulators of SMN protein levels. Luciferase is expressed when full-length SMN protein is generated with luminescence signal proportional to SMN protein levels. Our luciferase-based reporter assay was used to screen Ambion Silencer Select Human Druggable Genome siRNA library (10418 genes, 3 unique siRNAs per gene) using lipid-based reverse transfection.
Briefly, 1 pmol of each siRNA was spotted to a well of a 384-well plate (Corning, Corning, NY) and 20 microL of serum-free DMEM containing […] of Lipofectamine RNAiMax (Life Technologies, Carlsbad, CA) was then added to each well. Transfected cells were maintained at 37 degrees C in 5% CO2 for 72 hours, 20 microL of ONE-Glo Reagent (Promega) was added to wells for luciferase quantification. Raw luminescence reads were normalized to Ambion(R) Silencer(R) Negative Control #2 siRNA, then log10 transformed. A robust statistical measure of median absolute deviation (MAD) to standardize siRNA activities from each screen. Common Seed Analysis was used to help prioritize clean hits as opposed to those appearing to arise from seed based off-target effects. Candidate modulators were defined as the genes having a MAD score greater than 1.0 or less than -1.0.
On the technique in general: Reporter assays use an easily measured gene product as a stand-in for the process of interest.
On to GCCGUGACAUGAUAGGCAUTT against DDX41, for which the median seed-adjusted z-score is -0.611 (inactive).
With GAACAUUGUUUGUAAGGCUTT against SUOX the figure was -0.0649 (inactive); with GGAACAAAGACUAAAAACATT against TUBB6, 0.63 (inactive); with GACUGUUCGUUUCCCAGAUTT against CHRNA7, -0.485 (inactive).
With GCGUGGACCCAAAUCAAUATT against KARS the figure was -0.152 (inactive).
The result for GGACUACUAUGCCACUGCUTT against SSTR4 reads -0.00217 (inactive).
For GAGUUUCUGUCCAAACUGATT against IL17RA, the median seed-adjusted z-score is -1.29 (active).
Regarding GGAAAGUUGAUUUUUAUGATT against MS4A6E, the median seed-adjusted z-score was -0.341 (inactive).
With CAGGUAUGGUGAACCGUGATT against YES1 the figure was -0.508 (inactive); with CGUUGCUAGUGCUCACUUATT against FRAG1, -0.554 (inactive).
As for GCUAGACACCGGACCAAAATT against MMP28, the median seed-adjusted z-score is 0.862 (inactive).
The result for CGGAGAACAUUGUUGUUCUTT against TMTC2 reads 0.0277 (inactive); that for GCAUCUAUGUCAACAAGAUTT against POLR2I, -3.27 (active).
The result for GCAUAGGAUUCAUUGAGUUTT against NME1 reads 0.188 (inactive); that for CAGUUCAAGUGACCAUUGATT against CD300LF, -0.264 (inactive); that for CAUCAAUGACUCACCCUUUTT against RTN4R, -0.536 (inactive).
The result for AAGAUGCUCUCCCACCUAATT against POLD4 reads 0.225 (inactive); that for GGUUGAAAAGGAGUGCAAATT against CACYBP, -0.33 (inactive).
For GAGUCAGGACAAGAAGAUUTT against PHPT1, the median seed-adjusted z-score was 1.27 (active).
With CAGUUCAUGUGGAUCAUCATT against GABARAPL2 the figure was 0.528 (inactive).
For GCAUCCUUGUGUACAUGUGTT against USP41, the median seed-adjusted z-score is 0.808 (inactive).
The result for GGAAAGACAUGUAAGAGCATT against BMP8B reads 0 (inactive).
The result for GAAGAGAUGUUCAACUGCATT against RAB35 reads 0.317 (inactive); that for AGGAGCUUGUUGAUCCCUATT against SLC7A8, -0.134 (inactive); that for GGAUCAUGCUGAGAUGCAATT against RASAL2, 0 (inactive).
Turning to GCGAUAUUAUCAUACUGGATT against ZNF470, the median seed-adjusted z-score is -1.26 (active).
The result for CCAUGGAUUUUGUACUGCUTT against VPS35 reads -0.511 (inactive); that for GAGCGUGACUGGGUUCUAATT against DDX5, 0.891 (inactive); that for CCAAACCACUACAACCCUUTT against RPP21, -1.09 (active).
With GGGUUAGUGGAGACCUUUATT against ATPAF1 the figure was 0.393 (inactive).
The result for GGAUAUGGUUAAUAGGAGATT against SMC6 reads 0.227 (inactive).
With GUGUGAUGAUAUUCGAAAATT against SGPP1, the median seed-adjusted z-score is 0.0859 (inactive).
Take CCACUCUCAUUGUGACUGATT against DDX54: the median seed-adjusted z-score is 0 (inactive).
The result for AGAGGUCUUCGACAAUAAATT against CD9 reads -1.02 (active).
As to CAAGUCCCAUUGAUCCUGATT against HLF, the median seed-adjusted z-score was 0.0548 (inactive).
With GGAAAGCAAUAAAAGUUAUTT against TAAR6 the figure was -0.124 (inactive); with CCAUUAAUGAAUUAGUCUATT against TXN, -0.195 (inactive).
The result for GCGAGAGUCUGCAUAGGUATT against GRIN2D reads -0.135 (inactive); that for GCAAUGCCCUUUUCACCGATT against SERPINA5, -1.01 (active); that for AUCCUUAUUUGACACGAAATT against HOXC8, -0.0285 (inactive).
As for GGGAGAUCCUAGAACAAGATT against TAOK1, the median seed-adjusted z-score was -0.0533 (inactive).
The result for CGUGUGAUCCAGAGACUUATT against KRT1 reads -0.362 (inactive).
The result for GGAACAACGGUGGAGAUUUTT against ITGB5 reads -0.00882 (inactive); that for GAGAAGGCCUAUUCAGACATT against ZBTB7C, 0.447 (inactive).
With GACCUGAAUUGUAUCAUCATT against MAPK3 the figure was -0.573 (inactive).
On to GAACUGUGCUGAUGUGAAATT against PATE1, for which the median seed-adjusted z-score was 1.21 (active).
With ACAAGAUGUAUCACCUAUATT against ZNF226 the figure was 0.437 (inactive); with CGGCUUUUAUGGACGAGUUTT against STX3, 0.686 (inactive); with CAGCUGUUCUCAUAUGCUATT against ATP5G3, 0 (inactive).
With CUAGUUUAAUAAAGAUUCATT against APOE the figure was 0.0321 (inactive); with UCAACUGCCCAUACACUUATT against LOC647743, -0.203 (inactive).
With GUGGUUUCUUGAUCUGAAATT against HSDL2 the figure was -0.0717 (inactive); with GGCGCACGCUUUUCUCUAATT against ACTR1A, 1.28 (active).
On to GCACGAUAUAUAUAGCUAUTT against RIPK2, for which the median seed-adjusted z-score was 0.176 (inactive).
On to GCUUCGGAAUUCAGACAUUTT against NFATC4, for which the median seed-adjusted z-score was 0 (inactive).
With GCCUGAAACUGGAGCCUCATT against SLC3A2 the figure was -0.0428 (inactive); with GGGACAAGUUCGUCAUCUUTT against CRYAA, -1.03 (active); with GGAUGAUCAUGAGCGGCAATT against PHKG1, -0.153 (inactive).
Take CAACGAGAAUGACUGCUGATT against PTPDC1: the median seed-adjusted z-score was -0.191 (inactive).
The result for GAUACAGUCUACGCAGUUATT against ATPAF1 reads 0.393 (inactive); that for CCUGCGUCUCUACAACUAUTT against AURKB, 0.0901 (inactive); that for GCCUGGAUAACAUCACUGATT against AIM2, 0.0646 (inactive).
As for CCCUGGUAGUCAAAAACGATT against PHKB, the median seed-adjusted z-score is -0.142 (inactive).
As for CCACCUAGCUUGUAACGAATT against EP400, the median seed-adjusted z-score is 1.83 (active).
The result for GGAAUUAUUACAAGGUAAATT against EIF3E reads 0.549 (inactive); that for GGCUCUUACAAGUCCUUAUTT against CHRM2, 0.053 (inactive).
The result for GGCUACAACGUGACCAAGATT against FZD4 reads 0.0695 (inactive); that for GGAAGUAUUAGGGUACAAATT against SOS2, 0.3 (inactive); that for GCAACAAGACGGAAUUGGATT against SFRS3, 2.74 (active).
Regarding CUACGGCUUUGGAGAUAUATT against RECQL, the median seed-adjusted z-score was -0.905 (inactive).
Consider CACUGGAGACUUUCGCUUUTT against ZNF813, for which the median seed-adjusted z-score is 0.127 (inactive).
Consider CUGUUUGGUUUAUUCGAUUTT against ZW10, for which the median seed-adjusted z-score was 0.199 (inactive).
The result for GCGUGACAGUGAUCCUGUATT against SLC27A5 reads 0.441 (inactive).
For AGAUAUUUGUUAUCGCUGUTT against CNBP, the median seed-adjusted z-score is -1.14 (active).
With UCCCUUACAUGUCACCAAATT against ZMIZ2 the figure was -0.27 (inactive); with CAACAUUCAUGGACGGGAATT against SLC2A7, -0.0337 (inactive).
Regarding CCAUUUGGAUAUCAAAGUATT against ILF2, the median seed-adjusted z-score is -0.19 (inactive).
The result for UGGAAUAAGUGGGCUCUGATT against ADM reads 0.65 (inactive).
Consider AGUUUGAUGUUAUCAAUCUTT against PRKAG1, for which the median seed-adjusted z-score was 0.431 (inactive).
For the sequence CUGUUCUGCUUAUAUGGAATT against HNRPLL, the median seed-adjusted z-score was 0 (inactive).
On to CGCUACCUGUCCCUGUAUATT against GPR6, for which the median seed-adjusted z-score was 0 (inactive).
The result for GCCCUUGCCUUAUUGCUGATT against MED20 reads -1.66 (active); that for GAGUAGCAGGAAAAACGAATT against SNX13, 0.253 (inactive); that for GAAUUUUGUGGUUACACUATT against POLR1D, -0.0409 (inactive).
With GGAAAUUGCUUACAGGAAATT against ARSJ the figure was -0.0978 (inactive).
The result for CGAUAUCAAGUGCACCAAATT against CAD reads 2.37 (active); that for CAUGAUACAGGGAAUAAAATT against ZNF619, -0.536 (inactive).
On to GCUGAAUAUCUACACGGAATT against SLCO4A1, for which the median seed-adjusted z-score is -0.0802 (inactive).
With GGUCUUCAGUGAACAGUUUTT against ZNF562 the figure was -0.0954 (inactive).
As to CACUCAGCGUGGACCAUUUTT against HCN3, the median seed-adjusted z-score is 0.301 (inactive).
The result for GUACUUCAGUGGAGUGAAATT against CDKL1 reads -0.28 (inactive); that for GAUGAUGACUUACAUAGAATT against TRRAP, -1.25 (active).
The result for GCAUUGAUCCUCAGAGUAATT against PTPRU reads 0 (inactive); that for UGAAAUGGAUGAAAACCUATT against SNAP25, 0 (inactive).
With UUUUUGAUGUGGACUCAAATT against USP18 the figure was -0.326 (inactive); with GGAGACAAGCACAAGCUGATT against S100B, 0.862 (inactive).
For GGAAAAUCAUCUUAUCAGATT against TEAD1, the median seed-adjusted z-score is 1.31 (active).
For GGACUUUUACACCACCUUUTT against NRXN2, the median seed-adjusted z-score was -0.485 (inactive).
With GCCAGAGUCCUGAUGCACATT against GPR31, the median seed-adjusted z-score was -0.0381 (inactive).
The result for GAGACAAAUUUGGGCCUUATT against HSF4 reads 0.926 (inactive).
With GAAACCUGCUGAUCUACGATT against CREB3L2 the figure was -0.192 (inactive); with ACGUGUUUGCUUCCACAAATT against NEURL2, 1.39 (active).
For the sequence CUAUGAAAAUUGCAGGAGATT against GCM2, the median seed-adjusted z-score is -0.241 (inactive).
With GGAUUAGUGAUUAUAUGGATT against NPAS3 the figure was -0.0316 (inactive).
The result for GGCUAUGACGGGAAGGAGATT against PTPN7 reads -0.189 (inactive).
With GGACCUUGUUAACAGUGGATT against APOBEC1 the figure was -0.323 (inactive).
As to GACAGUCACUGAGCAUAGATT against PKD1L2, the median seed-adjusted z-score is -1.17 (active).
With GCCGUUUCAUGUUUGUCUATT against TRPV1 the figure was -0.12 (inactive).
